# Compound activity deposited in PubChem BioAssay by National Center for Advancing Translational Sciences (NCATS).
# Pf Dd2 growth: inhibitors of Plasmodium falciparum Dd2 growth; AID 1347417; P. falciparum Dd2 growth, SYBR Green, 72 h; 4.3% of 120,000 active; Potency, µM (top dose mostly 28.9 µM), without a hit: at the highest dose activity, negative = inhibition, most hits filed as inhibitors; active = well fitted inhibition curve with a large enough effect;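 also: plate controls were DMSO vehicle for no effect and reference drug for full effect; nearly all actives have a fitted effect of over 65% in size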
#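 Infected erythrocytes (Dd2, 0.3% parasitemia, 2.5% hematocrit final) are added to compound in RPMI-1640/Albumax II medium, grown 72 h at 37C in low oxygen, then lysed with saponin/Triton-X containing SYBR Green and read by fluorescence.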
# The depositor's hits bear a star; i = inactive; [ ] = remark or other dose. Only a selection was taken, and hits are over-represented in it overall. Potency is read from the fitted curve at half-maximal effect.
SMILES,Pf Dd2 growth
COc1ccc2[nH]cc(CCNC(=O)CN3CCCc4nc(C5CC5)ncc4C3=O)c2c1,i
CC1=C(C(=O)OC(C)C)C(c2ccccc2F)N2C(CC(=O)N3CCCC3)=CSC2=N1 (stereo not given),i
CCCn1nc(C)c(Cn2cc(-c3nccn3C)nn2)c1C,-12%
Cc1cccc(N2CCN(c3ncnc4onc(C)c34)CC2)c1C,-5%
Cc1sc(NC(=O)COc2ccc(C(C)(C)C)cc2)c(C(=O)OC(C)C)c1C,28%
Cn1nc(C(=O)NC2CCN(c3cc(-c4ccccc4)[nH]n3)CC2)c2ccccc21,-21%
CCc1cccc(C)c1Nc1c(-c2ccc(F)cc2)nc2sccn12,-27%
Cc1cc(Nc2ccccc2Cl)n2nc(-c3ccco3)nc2n1,-28%
Nc1c(C(=O)Nc2ccc(OC(F)(F)F)cc2)sc2nc(-c3ccncc3)ccc12,i
CC(=O)NC1(C)CCCN(Cc2ccc(Oc3ccccc3)cc2)C1 (stereo not given),i
O=C(N[C@@H]1CNC[C@H]1CO)C1CCC1,27%
O=C1NC(=NC2CCCC2)C2(CCN(CC3CC3)C2)N1c1cccnc1 (stereo not given),-12%
CCn1cc(S(=O)(=O)N2C[C@@H](Oc3ccccc3)C[C@@H]2C(=O)NCCOC)cn1,7%
COc1ccc(-c2nc(C)nc3c2CN(Cc2ccc(NC(C)=O)cc2)CC3)cc1,i
CCCN(C(=O)C(=O)Nc1ccc2nc3n(c(=O)c2c1)CCCCC3)c1ccc(OCC)cc1,-16%
CCCCc1ccc(Nc2cc(C)nc(-n3nc(C)cc3C)n2)cc1,2.8µM*
Cn1cc(C(=O)N2CC[C@@](C)(O)[C@@H](O)C2)c2ccccc21,-3%
COc1ccc(-c2cc([C@H]3CN4CC[C@H]3C[C@@H]4COC(=O)NC(C)C)n(C)n2)cc1OC,i
CC(=O)NC1(C)CCN(Cc2ccc(-c3ccc4c(ccn4C)c3)cc2)C1 (stereo not given),10µM*
O=C(c1cccc(F)c1)N1CCC(N2CC3CC(C2)[C@H]2CCCC(=O)N2C3)CC1 (stereo not given in full),5%
O=C(c1cc(-c2ccc(Cl)cc2)n[nH]1)N1CCN(S(=O)(=O)c2ccc(Br)s2)CC1,-25%
Cc1ccc(C2CCN(C(=O)c3cnn(-c4cccc(Cl)c4)c3C3CCN(C(=O)OC(C)(C)C)CC3)C2)cc1 (stereo not given),4.5µM*
COc1ccc(/C=C/c2ccc3c(c2)C(=O)N2CC[C@H](NC(=O)c4cnccn4)[C@H]2C(=O)N3)cc1,i
Cc1nc(-c2c3n(c(=O)n(CC(=O)NC4CCCCC4)c2=O)CCCC3)no1,-21%
CCCN1CCC2(CCN(C(=O)c3ccccc3F)CC2)Oc2ccccc21,i
SMILES,Pf Dd2 growth
O=c1c2nc(-c3ccccc3)ccc2ncn1-c1ccc(F)cc1F,-5%[44.1 µM]
COc1cccc2cc(-c3nnc(-c4ccc(Cl)cc4)o3)c(=O)oc12,52%
CC(C)Cc1cnc(-c2ccccc2)[nH]1,16µM*
O=C(CCC[C@H]1NC[C@@H]2CC1CN(Cc1ccccc1)C2)N1CCCC1,-6%
COC[C@@H]1CN(C(=O)c2ccc(F)cc2F)C[C@H]1c1ccncc1,9%
Cc1nn(C)c(C)c1S(=O)(=O)N1CCC2(CC1)CC(N1CCN(C)CC1)CCO2 (stereo not given),9%
CCc1sc(NC(=O)CC[C@H]2NC(=O)c3ccccc3NC2=O)nc1C(=O)OC,i
COc1ccc(C(=O)N(C)Cc2cccn2C)cc1,-6%[44.1 µM]
O=C(NCc1ccc(Cl)cc1)C1CCCN(c2cnn(Cc3ccccc3)c(=O)c2)C1 (stereo not given),11µM*
Cc1ccccc1Nc1nn2c(=O)c3ccc(C(=O)NCC(C)c4ccccc4)cc3nc2s1 (stereo not given),13µM*
CC1=C(C(=O)OC(C)(C)C)C(c2ccccc2)N2C(CC(=O)N3CCCC3)=CSC2=N1 (stereo not given),-17%
O=S(=O)(c1cccs1)N1C[C@@H](c2ccc(F)cc2)[C@@H]2[C@H]1C1CCN2CC1,5.6µM*
COc1ccc(C)cc1NC(=O)c1oc2ccc(S(=O)(=O)N3CCCCC3)cc2c1C,34%
COCCNC(=O)Cc1ccc(N(Cc2ccc(F)cc2)C(=O)c2ccco2)cc1,i
CCOC(=O)c1ccc(NC(=O)Cn2c(C)cc3nc4n(c(=O)c32)CCCC4)cc1,-30%
CNc1ccc(-c2noc([C@@H]3CCCN3Cc3ccc(CO)o3)n2)cn1,i
O=C(C1CC1)N1CCC(N2CC3CC(C2)[C@H]2CCCC(=O)N2C3)CC1 (stereo not given in full),-6%
CC(C)(C)C(=O)N1CCC2(CC1)CCN(Cc1cccs1)c1ccccc1O2,10µM*
CN(Cc1ccc(N2CCCCC2)cc1)C(=O)CCC[C@H]1NC[C@@H]2C[C@H]1CN(Cc1ccccc1)C2,4.5µM*
CN(CC1CCOC1)C(=O)c1cccc(Br)c1 (stereo not given),i[5.79 µM]
CC1CCN(CCNC(=O)c2ccc(Cn3c(SCc4ccccc4)nc4cccnc43)cc2)CC1,10µM*
Cc1nc(-c2ccco2)cc([C@H]2CN3CC[C@H]2C[C@@H]3CNC(=O)c2ccccc2)n1,i
CS(=O)(=O)N1CCN(C(=O)Nc2ccccc2)C[C@H]1C(=O)N[C@H](Cc1c[nH]c2ccccc12)C(N)=O,19%
CCOC(=O)c1ccc(NC(=O)CSc2nc3c(c(=O)[nH]2)CN(Cc2ccccc2)CC3)cc1,-10%
O=c1[nH]ccn1C1CCN(Cc2ccccc2)CC1,16%[44.1 µM]
SMILES,Pf Dd2 growth
Cc1nn(C(=O)CCCC(=O)N2CCC(Cc3nncn3C(C)C)CC2)c2ccccc12,-10%
Cc1ccc(-c2noc([C@@H]3Cc4nc[nH]c4CN3Cc3ccc(N(C)C)cc3)n2)cc1,i
CCOC(=O)c1cc(-c2ccc(C)cc2)n(CCC(=O)Nc2ccc(C(C)C)cc2)c1C,8.9µM*
COc1ccc(C(=O)N2CCC3(CC2)CCN(Cc2cccs2)c2ccccc2O3)cc1,-19%
CCOC(=O)C[C@@H]1C[C@@H](C(C)C)[C@H](CNC(=O)c2ccc(F)cc2)C=C1C,11µM*
CN1CCN(C[C@H]2CN3CC[C@H]2C[C@@H]3CNC(=O)Nc2ccccc2)CC1,21%[44.1 µM]
Cc1cnn(CC(=O)N2C[C@@H](CO)[C@H](c3ccccn3)C2)c1,-14%
Cc1ccc(CCNC(=O)c2ccc3c(Cl)c4c(nc3c2)CCCC4)cc1,-4%
CC(C)(C)OC(=O)N1CCC(c2c(C(=O)N3CCC(c4ccccc4)C3)cnn2-c2cccc(Cl)c2)CC1 (stereo not given),3.5µM*
O=C(NC[C@H]1Cn2c(-c3ccc4c(c3)OCCO4)cnc2CO1)C1CC1,-8%[44.1 µM]
CCc1cn[nH]c1C1CCCN(C(=O)c2cccnc2SC)C1 (stereo not given),2%
CN1CCN(c2ccc(-c3noc([C@@H]4CCCN4Cc4ccccc4)n3)cn2)CC1,7.9µM*
CCc1nn2c(=O)cc(COC(=O)C(c3ccccc3)c3ccccc3)nc2s1,-2%
CCOCC(=O)N1CC2CC(C1)[C@H]1CCCC(=O)N1C2 (stereo not given in full),-16%
Clc1ccc(C2CN(c3cc(C4CC4)ncn3)CCO2)cc1 (stereo not given),-27%
CCc1ccc(C(=O)c2cn(CC(=O)Nc3ccc(OC)cc3OC)c3ccc(CC)cc3c2=O)cc1,i
COCCc1nncn1C1CCN(C(=O)c2cc(Cl)ccc2F)CC1,-4%
CCN1CCN(CCNC(=O)CCC[C@H]2NC[C@@H]3C[C@H]2CN(Cc2ccccc2)C3)CC1,-23%
O=C(Nc1ccc2oc(-c3ccccc3F)nc2c1)c1ccccc1Cl,4µM*
CCOc1ccc(-c2nnc(SCC(=O)c3ccccc3)n2-c2ccccc2)cc1,21%
O=C(O)CCC(=O)N1Cc2ccccc2CC2(CCCN2Cc2ccncc2)C1 (stereo not given),4%
CC(=O)NC1(C)CCN(Cc2cccc(-c3ccc(N4CCOCC4)cc3)c2)C1 (stereo not given),-3%[44.1 µM]
